RAD52 anneal inh – RAD52 DNA annealing inhibitors, primary screen, biochemical, FRET, single point, set 2. DNA repair protein RAD52 homolog (Homo sapiens), P43351. recombinant RAD52 DNA annealing, FRET fluorescence. inhibition, % at 18.7 µM. 0.46% of 360,000 active;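 active = every replicate showing at least 50% inhibition; inconclusive = mean inhibition at least 50% but not in every replicate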
Target sequence (P43351 whole entry, looked up): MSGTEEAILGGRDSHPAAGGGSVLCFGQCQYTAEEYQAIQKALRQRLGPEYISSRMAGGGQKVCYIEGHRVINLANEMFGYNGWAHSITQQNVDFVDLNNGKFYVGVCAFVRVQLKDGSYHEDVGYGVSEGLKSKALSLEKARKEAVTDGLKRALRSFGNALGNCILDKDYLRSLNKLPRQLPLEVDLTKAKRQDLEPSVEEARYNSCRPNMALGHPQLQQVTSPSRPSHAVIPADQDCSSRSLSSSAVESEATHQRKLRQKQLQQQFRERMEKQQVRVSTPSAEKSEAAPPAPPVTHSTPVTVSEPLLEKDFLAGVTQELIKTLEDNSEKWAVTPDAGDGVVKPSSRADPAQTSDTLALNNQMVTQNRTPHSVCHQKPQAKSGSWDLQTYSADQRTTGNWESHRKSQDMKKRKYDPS
dFosB act – activators of delta FosB homodimer, primary screen, biochemical, fluorescence polarization, TAMRA-CDK5 oligo, single point | purified delta FosB; percent of positive-control signal above neutral wells | activation, % at 25 µM | 0.99% of 340,000 active | AID 493131, 2011;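 active = mean activation above about 17%, with every replicate also reaching it, limit read from the data, passing the limit was not always enough; inconclusive = only one of the two conditions met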
RAD54 branch – inhibitors of human RAD54 branch migration, primary screen, biochemical, fluorescence, single point. DNA repair and recombination protein RAD54-like (Homo sapiens), Q92698. RAD54 Holliday junction branch migration, FAM/BHQ fluorescence. inhibition, % at 10.4 µM. 0.14% of 360,000 active. AID 602329, 2012;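 active = mean normalized replicate activity at least 40 and at least half of replicates scoring 40 or more; inconclusive = only one of the two criteria met; inactive = mean below 40 and under half of replicates reaching 40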;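 also: inhibitors cause a drop in the FAM fluorescence signal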
INS-1E GSIS act – GLuc luminescence reporter in INS-1E cells, primary screen for activators of glucose-dependent secretion of insulin; INS-1E GLuc reporter insulin secretion, 2-3 h; activation, % at 16.6 µM; 0.61% of 370,000 active;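 active = lowest replicate activation of at least 40%, so every replicate reaches that level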
DENV2 CPE – inhibitors of DENV2 cytopathic effect, primary screen, cell-based, plate reader, single concentration; DENV2-infected cells, cytopathic effect rescue; CPE inhibition, % at 9.99 µM; 1.7% of 350,000 active; AID 651640, 2012; in the data active = CPE inhibition above about 20%, passing the limit was not always enough; inconclusive = no clear call, values can overlap the other calls; tested in BHK-21 cells
MLL AF4-AF9 inh – inhibitors of AF4 peptide binding to AF9, primary screen, biochemical, AlphaScreen, biotin-AF4 peptide, FLAG-AF9, single point; AID 651704, 2012; 0.47% of 350,000 active; inhibition, % at 10 µM; Protein AF-9 (Homo sapiens), P42568;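 active = every replicate reaching a set inhibition limit, whatever the replicate mean, cut at about 25% in these data; inconclusive = mean inhibition reaches that limit but some replicates miss it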
A number is an active result; 0 = inactive; ? = inconclusive; - = no result given. Most compounds without a hit are left out; they make up all but 3.1% or so of the library.

SMILES	RAD52 anneal inh	dFosB act	RAD54 branch	INS-1E GSIS act	DENV2 CPE	MLL AF4-AF9 inh
C[C@@H]1CN([C@@H](C)CO)C(=O)c2cc(NC(=O)Nc3ccccc3)ccc2O[C@H]1CN(C)S(=O)(=O)c1cn(C)cn1	0	-	0	0	0	0
CO[C@H]1CN(C)C(=O)c2cc(NC(=O)c3ccccc3F)ccc2OC[C@@H](C)N(CC2CC2)C[C@H]1C	0	-	0	0	?	0
COc1ccc(CN(C)C[C@H]2OCCCC[C@@H](C)Oc3ccc(NC(=O)NC(C)C)cc3C(=O)N([C@H](C)CO)C[C@H]2C)cc1	0	-	0	0	85.5	0
CCOC(=O)[C@H]1[C@H]2COc3cc(OC)ccc3[C@@H]2N2C(=O)CN(Cc3ccco3)C(=O)[C@@]12C	0	0	0	0	30	0
C[C@@H]1CN([C@H](C)CO)S(=O)(=O)c2ccc(C#Cc3cccc(F)c3)cc2O[C@@H]1CN(C)CC1CC1	59	-	0	0	0	0
C[C@H]1CN([C@@H](C)CO)S(=O)(=O)c2ccc(-c3ccc(F)cc3)cc2O[C@H]1CN(C)S(C)(=O)=O	0	-	0	0	0	0
COc1cc(OC)cc(-c2c(C#Cc3ccsc3)c3cc(-c4cccc5[nH]ccc45)ccc3n2C)c1	0	18	0	0	0	0
CNc1nc(Nc2ccc([N+](=O)[O-])cc2)nc(OCC(F)(F)F)n1	0	0	0	0	0	0
CO[C@@H](C(=O)N(C)C[C@H]1OCc2ccccc2-c2c(n(C)c3ccccc23)C(=O)N([C@@H](C)CO)C[C@H]1C)c1ccccc1	-	-	-	0	-	-
COc1cc(N/C(N)=N/c2nc(C)cc(C)n2)cc(OC)c1	81	0	0	0	0	0
CC(C)c1cn(CC[C@@H]2CC[C@H](NC(=O)C3CCCC3)[C@H](CO)O2)nn1	0	-	0	0	0	0
Cc1ccc(S(=O)(=O)N(C)C[C@@H]2Oc3ncc(-c4ccncc4)cc3C(=O)N([C@@H](C)CO)C[C@@H]2C)cc1	0	-	0	-	0	0
C=CCN1CCc2c(cc(O)c(O)c2Cl)C(c2ccccc2)C1 (stereo not drawn)	0	0	0	0	0	51.8
CCn1c(CNC(=O)Cc2ccc(OC)cc2)nnc1SCC(=O)c1ccccc1	0	0	-	0	0	0
Cc1ccccc1-c1ccc(C2[C@@H]3CN(Cc4ccc5c(c4)OCO5)C[C@H]2N3)cc1 (stereo partly drawn)	-	-	-	0	0	-
O=C(C[C@@H]1CC[C@H]2[C@@H](COC[C@H](O)CN2C(=O)Nc2cc(Cl)cc(Cl)c2)O1)N1CCOCC1	0	-	0	0	0	0
CC(=O)N1c2ccccc2[C@H](C)[C@H]1C	0	0	0	0	70	0
Cc1ccc(CNC(=O)C2CCC(=O)N(CCc3ccccn3)C2)s1 (stereo not drawn)	0	0	0	0	33.3	0
C[C@@H]1CN([C@@H](C)CO)C(=O)c2cc(NC(=O)Nc3ccccc3)ccc2O[C@H]1CN(C)Cc1ccc(C(=O)O)cc1	0	-	0	0	0	0
COc1ccc(NC(=O)Cn2nnc(-c3ccccc3NC(=O)c3ccco3)n2)cc1	-	26	0	-	-	-
Cc1nnc(NC(=O)CSc2nnc3c(n2)[nH]c2ccc(Br)cc23)s1	0	153.4	-	0	0	0
C[C@H](CO)N1C[C@H](C)[C@@H](CN(C)S(=O)(=O)c2cccs2)Oc2ccc(NC(=O)Cn3cnnn3)cc2CC1=O	0	-	0	0	0	0
COc1ccc(C)cc1Nc1nc(N)c2cc(OC)c(OC)cc2n1	-	48	51	-	-	-
Cc1ccc(/C=N/NC(=O)CNC(=O)COc2ccccc2)cc1	0	0	-	-	0	0
O=c1cc(-c2ccccc2)nc(SCc2ccccc2)[nH]1	-	?	-	79	-	-
SMILES	RAD52 anneal inh	dFosB act	RAD54 branch	INS-1E GSIS act	DENV2 CPE	MLL AF4-AF9 inh
COc1ccc(S(=O)(=O)Nc2cccc3c2O[C@H](CN(C)Cc2ccc(Cl)c(Cl)c2)[C@@H](C)CN([C@H](C)CO)C3=O)cc1	0	0	0	0	25	0
CCOc1ccc(CCNS(=O)(=O)c2c(C)nc3scc(C)n3c2=O)cc1OCC	0	0	0	52	0	0
CO[C@@H]1CN(C)C(=O)c2ccc(NC(=O)C3CCOCC3)cc2OC[C@H](C)N(Cc2nccs2)C[C@H]1C	0	-	0	0	0	0
NC[C@H](Cc1ccccc1)NCCCCC1CCCCC1	0	0	0	0	35	0
Cc1cccc(N=[N+]([O-])c2cccc(C)n2)n1	0	0	0	-	27	0
CCOC(=O)[C@@H]1[C@H]2COc3cc(OC)ccc3[C@H]2N2C(=O)N(c3cccc(F)c3)C(=O)[C@]12C	0	0	0	0	104	-
C[C@@H](NC(=O)C[C@H]1C[C@H]2c3cc(NC(=O)C4CCC4)ccc3O[C@H]2[C@@H](CO)O1)c1ccccc1	0	-	0	0	0	0
C[C@@H](NC(=O)C[C@H]1C=C[C@H](NC(=O)Cc2ccccn2)[C@@H](CO)O1)c1ccccc1	0	-	0	0	0	0
C[C@H]1CCCCO[C@H](CN(C)C(=O)Nc2ccc(C(F)(F)F)cc2)[C@@H](C)CN([C@@H](C)CO)C(=O)c2cc(NC(=O)Cc3ccccc3)ccc2O1	-	-	0	0	0	-
NC(=O)c1nsc(C(=O)N(c2ccccc2)C(C(=O)NC2CCCC2)c2ccncc2)c1N (stereo not drawn)	0	0	0	0	0	0
C[C@@H]1CN([C@H](C)CO)C(=O)c2cc(NC(=O)Nc3ccc(C(F)(F)F)cc3)ccc2O[C@H]1CN(C)C(=O)NC1CCCCC1	0	-	0	0	126.0	0
CC(C)n1cc(CN2CCCC(CNS(=O)(=O)c3cccc4cccnc34)C2)cn1 (stereo not drawn)	0	0	0	0	22	0
COc1ccc(C(=O)CC(=O)C(=O)Nc2cccc([N+](=O)[O-])c2C)cc1	0	0	-	0	30	0
COc1ccc(O[C@H]2C=C[C@@H](c3ccccc3)O[C@@H]2CO/N=C(\C)CCN2CCCCc3nc(C)c(C)cc32)cc1	0	-	-	0	36	0
C[C@@H]1CN([C@@H](C)CO)C(=O)c2cc(NS(=O)(=O)c3ccccc3)ccc2O[C@H]1CN(C)C	0	-	0	0	0	0
CCOC(=O)C1CCN(C(=O)c2ccc(Cl)c(NC3=NC4CS(=O)(=O)CC4S3)c2)CC1 (stereo not drawn)	0	0	0	0	0	25
CCNC(=O)C[C@H]1CC[C@@H]2[C@H](COC[C@H](O)CN2C(=O)C2CCCC2)O1	0	-	0	0	0	0
Cc1ccc(S(=O)(=O)N(C)C[C@@H]2OCCCC[C@@H](C)Oc3ccc(NC(=O)Nc4cccc5ccccc45)cc3C(=O)N([C@H](C)CO)C[C@H]2C)cc1	0	-	0	0	0	0
C[C@H]1CN([C@@H](C)CO)C(=O)c2cccc(NS(=O)(=O)c3ccc(Cl)cc3)c2O[C@H]1CN(C)C(=O)Nc1ccccc1	0	-	0	0	40	0
CC(C)(CN1CCN(Cc2ccccc2)CC1)NS(=O)(=O)c1ccc(Cl)cc1	0	0	-	0	30	0
C[C@@H]1CCCCO[C@H](CN(C)C(=O)C2CCCCC2)[C@H](C)CN([C@@H](C)CO)C(=O)c2cc(NC(=O)NC3CCCCC3)ccc2O1	0	-	0	0	0	0
O=C(c1cccc(F)c1)N1CCCCN2[C@H](CO)[C@H](c3ccc(-c4ccccc4)cc3)[C@H]2C1	0	-	0	0	41	0
C[C@@H]1CCCCO[C@H](CN(C)S(=O)(=O)c2ccccc2)[C@H](C)CN([C@@H](C)CO)C(=O)c2cc(NS(=O)(=O)c3ccc(F)cc3)ccc2O1	0	-	0	0	0	0
CCOC(=O)C(C)Oc1cccc2c(=O)n(CC(=O)Nc3cccc(OC)c3)ccc12 (stereo not drawn)	0	0	0	0	0	0
C[C@@H]1CN([C@@H](C)CO)C(=O)c2cc(NS(=O)(=O)c3ccccc3)ccc2O[C@@H](C)CCCCO[C@@H]1CN(C)Cc1ccc2c(c1)OCO2	0	-	0	0	0	0
